CRE-bla Fsk: modulators of forskolin-stimulated CRE signaling in CHO cells; CHO CRE-bla reporter (cAMP response element driving beta-lactamase), forskolin EC10, beta-lactamase ratio; Potency, µM (doses to about 38.2 µM), usual class: activators; hit rate 2.5% among 71,000; AID 662; active = well fitted activation curve with a large enough effect in the signal ratio, with a control signal flat, not every such curve was filed as active; inconclusive = small, poorly fitted or top-dose-only effect, or effect the other way, or a change in a side signal; the % refers to the signal ratio
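Modulation of forskolin signalling: compounds in titration series added with EC10 NKH 477 to CHO cells carrying a CRE-driven beta-lactamase reporter, 3 h, 37C. CCF4 FRET ratio (460/530 nm, ex 405 nm) gives %activity and AC50.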
p53ts 32C tox: p53ts cell cytotoxicity, permissive temperature | Potency, µM (highest dose often 46.1 µM), hits mostly cytotoxic | hit rate 0.93% among 130,000 | H1299-p53A138V at 32C, ATP luminescence viability, 24 h; note: nearly all actives have a fitted effect of over 55% in size
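H1299-p53 A138V cells (temperature-sensitive p53) exposed 24 h to up to 46 uM compound at 32C, where p53 is wild-type in conformation. Viability read as ATP luminescence and normalised to DMSO and 100 uM tamoxifen. AC50 fitted with the Hill equation.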
IkB signaling: IkB pathway inhibition in ABC-DLBCL cells; hit rate 0.04% among 110,000; AID 445; Potency, µM (top dose mostly 57.1 µM); ABC-DLBCL IkBa-CBG/CBR dual luciferase ratio, 4 h; response scale: scaled: untreated 0%, proteasome inhibitor 100%; active = well fitted curve in the direction sought with a large enough effect in the signal ratio, not every such curve was filed as active; inconclusive = small, poorly fitted or top-dose-only effect, or a change in a side signal; the % refers to the signal ratio;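 note: the direction sought is a rising ratio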
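Curves were fitted separately to fusion (green), unfused (red) and ratio luminescence, then classed by r2, magnitude and activity. Cells: OCI-Ly3, 4 h compound plus doxycycline at 37C; 10 uM MG-132 defined full response.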
p53ts 39C kill: kills p53ts cells at the nonpermissive temperature | Potency, µM (highest dose often 46.1 µM), usual class: cytotoxic | hit rate 1.5% among 130,000 | H1299-p53A138V viability at 39C, ATP luminescence, 24 h; note: nearly all actives have a fitted effect of over 55% in size
Imprint erasure: induces erasure of genomic imprints in mouse ES cells; mouse ES Peg3-LacZ reporter, beta-gal luminescence, 40 h; Potency, µM (titrated, usually from 60.7 µM), most hits filed as activators; hit rate 0.02% among 110,000
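Each well holds 300 Peg3LacZ-Neo (maternal) female ES cells incubated 40 h at 37C, 5% CO2. LacZ is measured by BetaGlo luminescence, with AC50 and maximum efficacy derived from dose-response curves.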
CHO via 24h: CHO cell toxicity at 24 h by ATP luminescence; shares compounds with CRE-bla Fsk; CRE-bla CHO viability, ATP luminescence, 24 h; activity, negative = viability loss, % at 46.1 µM; 120 tested, under 10 active
CHO via 40h: reduces CRE-bla CHO cell viability after 40 hours | AID 906 | Potency, µM, hits mostly inhibitors | 120 tested, under 10 active | CRE-bla CHO viability, ATP luminescence, 40 h | shares compounds with CRE-bla Fsk
CRE-luc potent: boosts CRE luciferase signal in HEK293 cells. shares compounds with CRE-bla Fsk. HEK293 CRE-luc2P, NKH477 EC10 potentiation, luminescence, 4 h. Potency, µM (top dose mostly 38.3 µM), actives largely listed as activators. hit rate 80% among 120. AID 907
Each line names hits and unclear results; the compound was inactive in the other large screens (follow-up assays come after a bar, where shown); ! = not active in a repeat. Sampled rows, rich in hits. Any-hit rate of the full collection: about 3%. Unless noted, calls come from the whole dose curve; as a rule, active = well fitted curve in the direction sought with a large enough effect; inconclusive = small, poorly fitted or top-dose-only effect, or another doubt; inactive = no such curve, though single readings can be large; an effect the other way counts as inactive or inconclusive.

O=c1c(O)c(-c2ccc(O)c(O)c2)oc2cc(O)ccc12	CRE-bla Fsk inconclusive | CHO via 24h inactive | CHO via 40h inactive | CRE-luc potent inconclusive
Cc1cc(-c2ccc(C)c(S(=O)(=O)NCc3cccs3)c2)on1	none (no result: CRE-bla Fsk)
Clc1cccc(-n2ncc3c(NC4CCCCCC4)ncnc32)c1	IkB signaling inconclusive (no result: CRE-bla Fsk)
COc1ccc(N2CCN(C(=O)C3CCN(S(=O)(=O)c4cccc5nonc45)CC3)CC2)cc1	none (no result: CRE-bla Fsk)
CCCN(C(=O)COc1cc(=O)n(CC)c2ccccc12)c1ccc(C(C)C)cc1	IkB signaling inconclusive, p53ts 39C kill inconclusive (no result: CRE-bla Fsk)
CCCSc1nc2c(cnn2-c2ccc(F)cc2)c(=O)[nH]1	CRE-bla Fsk 2µM | CHO via 24h inactive | CHO via 40h inactive | CRE-luc potent 6.3µM
C=CCN1C(=O)c2oc3ccccc3c(=O)c2C1c1ccc(O)c(OC)c1 (centres undefined)	none (no result: CRE-bla Fsk, p53ts 32C tox, IkB signaling, p53ts 39C kill, Imprint erasure) | CHO via 24h inactive | CHO via 40h inactive | CRE-luc potent 13µM
CCc1ccc(OCCCSc2nc(-c3ccc(C(C)(C)C)cc3)nc3cc(=O)[nH]n23)cc1	p53ts 39C kill inconclusive (no result: CRE-bla Fsk)
Cc1ccccc1CNC(=O)c1cccc(NC(=O)N2CCSc3ncccc32)c1	IkB signaling inconclusive (no result: CRE-bla Fsk)
O=S(=O)(Nc1cccc(-c2nc3cccnc3s2)c1)c1ccc2c(c1)OCCO2	CRE-bla Fsk 3.2µM, IkB signaling inconclusive | CHO via 24h inactive | CHO via 40h inactive | CRE-luc potent 11µM
COc1cc(-c2nnc3sc(-c4ccccn4)nn23)cc(OC)c1OC	CRE-bla Fsk 0.025µM | CHO via 24h inactive | CHO via 40h inactive | CRE-luc potent inconclusive
COc1ccccc1CCNC(=O)C(=O)NCC(c1ccco1)S(=O)(=O)c1ccccc1 (centres undefined)	none (no result: CRE-bla Fsk)
Cc1ccc2c(c1)c1nc3ccccc3nc1n2CCN1CCOCC1	CRE-bla Fsk 1.3µM | CHO via 24h inactive | CHO via 40h inconclusive | CRE-luc potent 4µM
CCC(C(=O)NCCc1ccc(SC)cc1)n1nc(C)c2sc3ccccc3c2c1=O (centres undefined)	none (no result: CRE-bla Fsk)
N#C/C(=C\C1CC=CCC1)c1nc2ccccc2[nH]1 (centres undefined)	none (no result: Imprint erasure)
COc1cc2ncc(C(=O)c3ccc(C)cc3)c(N3CCCCC3)c2cc1OC	IkB signaling inconclusive (no result: CRE-bla Fsk)
Cn1c(C(=O)NC2CC2)cc2c(=O)n(C)c3ccccc3c21	CRE-bla Fsk 5µM | CHO via 24h inactive | CHO via 40h inactive | CRE-luc potent 10µM
Cc1ccc(S(=O)(=O)N2CCC(n3c(C)nc4cccnc43)CC2)c(C)c1	IkB signaling inconclusive (no result: CRE-bla Fsk)
Cc1nc(NCc2ccc3c(c2)OCO3)c2oc3ccccc3c2n1	CRE-bla Fsk 2.5µM, IkB signaling inconclusive | CHO via 24h inactive | CHO via 40h inactive | CRE-luc potent 13µM
COC(=O)Nc1nc2ccc(C(=O)c3cccs3)cc2[nH]1	CRE-bla Fsk 0.079µM, IkB signaling inconclusive, p53ts 39C kill inconclusive | CHO via 24h inconclusive | CHO via 40h inactive | CRE-luc potent inconclusive
C=CCn1c(=O)/c(=C/c2cc(OC)c(OC)c(OC)c2)s/c1=C(/C#N)c1nc2ccccc2n1C	CRE-bla Fsk 1µM | CHO via 24h inactive | CHO via 40h inactive | CRE-luc potent 1µM
N#CCc1nc2c3c4c(sc3ncn2n1)CCCC4	none (no result: CRE-bla Fsk, p53ts 32C tox, IkB signaling, p53ts 39C kill, Imprint erasure) | CHO via 24h inactive | CHO via 40h inactive | CRE-luc potent 5µM
CCCCN(C)CCCNC(=O)C1CCN(S(=O)(=O)CC)CC1	none (no result: CRE-bla Fsk)
CCn1c2ccccc2c2cc(Nc3cc(C)nc4ncnn34)ccc21	CRE-bla Fsk 0.79µM, IkB signaling inconclusive | CHO via 24h inactive | CHO via 40h inconclusive | CRE-luc potent inactive
O=C(Cc1ccccc1)Nc1nc2ccc(Cl)cc2c2nc(-c3ccco3)nn12	CRE-bla Fsk inconclusive | CHO via 24h inactive | CHO via 40h inactive | CRE-luc potent inconclusive
CCS(=O)(=O)N1CCc2cc(C(=O)Nc3ccc(Br)cc3F)ccc21	IkB signaling inconclusive (no result: CRE-bla Fsk)
CC(=O)Nc1ccc(NC(=O)CCc2nc3cccnc3n2Cc2cccs2)cc1	IkB signaling inconclusive (no result: CRE-bla Fsk)
CC(C)Oc1ccc(C(=O)NCC(c2ccc(N(C)C)cc2)N2CCc3ccccc32)cc1 (centres undefined)	none (no result: CRE-bla Fsk)
CCOc1ccc(-c2nnc3ccc(SCc4ccc(C(=O)OC)o4)nn23)cc1	CRE-bla Fsk 2µM | CHO via 24h inactive | CHO via 40h inconclusive | CRE-luc potent 2.2µM
CCOC(=O)c1c(NC(=O)CSc2nnc(C)s2)sc2c1CCN(C)C2	CRE-bla Fsk inconclusive
Cc1cc(C)cc(NC(=O)CSc2oc(-c3ccco3)nc2S(=O)(=O)c2ccccc2)c1	IkB signaling inconclusive (no result: CRE-bla Fsk)
Cn1c(SCC(=O)N2CCOCC2)nc2sc3c(c2c1=O)CCCC3	none | CHO via 24h inactive | CHO via 40h inactive | CRE-luc potent 3.5µM
Clc1ccccc1-c1nc(Nc2ccncc2)c2ccccc2n1	CRE-bla Fsk inconclusive
CC(CCc1ccccc1)NC(=O)Cn1c(=O)nc(-c2ccccc2)c2cc(Cl)ccc21 (centres undefined)	IkB signaling inconclusive (no result: CRE-bla Fsk)
CCCc1nc2oc3c(NCc4ccccn4)ncnc3c2c2c1COC(C)(C)C2	CRE-bla Fsk 0.79µM | CHO via 24h inactive | CHO via 40h inactive | CRE-luc potent 0.4µM
Cn1c(/C(C#N)=C/C2CC=CCC2)nc2ccccc21 (centres undefined)	none | CHO via 24h inactive | CHO via 40h inactive | CRE-luc potent 16µM
CCn1c2ccccc2c2nnc(SCN3C(=O)c4ccccc4C3=O)nc21	CRE-bla Fsk inconclusive | CHO via 24h inactive | CHO via 40h inactive | CRE-luc potent 2µM
COc1ccc(OC)c(NC(=O)c2cn(C)c(=O)c3cc(OC)c(OC)cc23)c1	CRE-bla Fsk 0.79µM | CHO via 24h inactive | CHO via 40h inactive | CRE-luc potent 4µM
COc1cc(-c2cc(=O)c3ccccc3o2)ccc1O	CRE-bla Fsk 2µM | CHO via 24h inactive | CHO via 40h inconclusive | CRE-luc potent 3.2µM
COc1cccc(-n2nnc(-c3nc(-c4ccccc4F)no3)c2C)c1	p53ts 32C tox inconclusive, p53ts 39C kill inconclusive (no result: CRE-bla Fsk)
CCCCNc1c(C(=O)OCC)c(C)nc2c1cnn2CC	CRE-bla Fsk 3.2µM!, IkB signaling inconclusive, p53ts 39C kill 16µM! | CHO via 24h inactive | CHO via 40h inconclusive | CRE-luc potent 0.79µM
COc1cc(NC(=O)c2cccc3c2C(=O)N(Cc2cccnc2)C3)cc(OC)c1OC	CRE-bla Fsk 2µM | CHO via 24h inactive | CHO via 40h inconclusive | CRE-luc potent 0.79µM
COc1ccc(C2c3c(oc4ccccc4c3=O)C(=O)N2CCN2CCOCC2)cc1OC (centres undefined)	none | CHO via 24h inactive | CHO via 40h inactive | CRE-luc potent 14µM
